The list is not random: actives were taken first. Their share in the collection is about 1.2%.
RGS4-Gao reg: modulators of RGS4 binding to Galphao, primary screen, biochemical, multiplexed bead flow cytometry; Guanine nucleotide-binding protein G(o) subunit alpha (Homo sapiens), P09471; actives lie on both sides; binding response (% of control), % at 10 µM; 220,000 compounds, 0.33% hits; AID 1415, 2008; in the data active = binding response below about 49% or above about 150%; inactive = in between;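 also: fluorescent Galphao activated with aluminum fluoride binding bead-coupled RGS4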
Target sequence (P09471 whole entry, looked up): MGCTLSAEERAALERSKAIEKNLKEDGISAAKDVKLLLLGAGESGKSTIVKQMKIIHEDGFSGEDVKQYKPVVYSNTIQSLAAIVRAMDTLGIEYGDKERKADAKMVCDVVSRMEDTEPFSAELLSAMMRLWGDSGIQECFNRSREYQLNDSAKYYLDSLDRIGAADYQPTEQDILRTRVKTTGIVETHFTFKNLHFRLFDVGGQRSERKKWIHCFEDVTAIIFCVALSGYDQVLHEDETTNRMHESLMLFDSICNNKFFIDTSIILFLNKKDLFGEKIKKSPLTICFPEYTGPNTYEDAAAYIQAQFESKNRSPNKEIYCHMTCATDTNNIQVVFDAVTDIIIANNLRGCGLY
GSH bead fluor: compound fluorescence on glutathione beads, profiling panel, artefact control, biophysical, 488/530 nm, flow cytometry; GSH beads flow cytometry, compound fluorescence 488/530 nm; hits give high values; fluorescence (KMESF) at 10 µM; 190,000 compounds, 0.25% hits; in the data active = fluorescence above about 89;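 also: glutathione beads carrying GST-tagged Bcl family fusion proteins plus one bare bead set; values are compound well signal with DMSO vehicle wells as background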
Avidin bead fluor: green autofluorescence of compounds with avidin beads – biophysical, 488/530 nm, flow cytometry, artefact control, profiling panel; compound fluorescence 488/530 nm; hits give high values; fluorescence (KMESF) at 10 µM; 220,000 compounds, 0.38% hits; in the data active = fluorescence above about 47
RGS8-Gao reg: RGS8-Galphao binding modulators, primary screen, biochemical, multiplexed bead flow cytometry; Guanine nucleotide-binding protein G(o) subunit alpha (Homo sapiens), P09471; actives lie on both sides; response (percent of control binding), % at 10 µM; 220,000 compounds, 0.34% hits; AID 1423, 2008; in the data active = response below about 60% or above about 140%; inactive = in between;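 also: Galphao activated as the GDP aluminium fluoride complex binding bead-coupled RGS8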
RGS16-Gao: modulators of RGS16 binding to Galphao, primary screen, biochemical, human proteins, multiplexed bead flow cytometry; bead-based flow cytometry RGS16-Galphao binding, fluorescence; actives lie on both sides; binding response (% of control), % at 10 µM; 220,000 compounds, 0.38% hits; call rule not given here;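 also: Galphao activated by GDP with aluminum fluoride before binding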
Target sequence (O15492 whole entry, looked up): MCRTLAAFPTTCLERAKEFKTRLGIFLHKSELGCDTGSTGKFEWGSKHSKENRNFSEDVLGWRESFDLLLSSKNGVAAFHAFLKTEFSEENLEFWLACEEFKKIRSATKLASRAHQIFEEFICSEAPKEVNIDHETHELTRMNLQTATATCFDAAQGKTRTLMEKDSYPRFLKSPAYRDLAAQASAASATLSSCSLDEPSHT
Target sequence (P09471 whole entry, looked up): as the sequence (P09471 whole entry, looked up) above
RGS7-Gao: RGS7-Galphao binding modulators, primary screen, biochemical, multiplexed bead flow cytometry; actives lie on both sides; binding response (% of control), % at 10 µM; 220,000 compounds, 0.35% hits; Guanine nucleotide-binding protein G(o) subunit alpha (Homo sapiens), P09471; AID 1439, 2008; in the data active = binding response below about 49% or above about 150%; inconclusive = no clear call, values can overlap the other calls; inactive = in between;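 also: fluorescent Galphao held in activated GDP-AlF4 state binding bead-coupled RGS7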
The depositor's hits bear a star.

Screening CCOc1ccc(-n2c(C)nc3cc(C(=O)NCCN4CCOCC4)ccc32)cc1 returned RGS4-Gao reg 100, GSH bead fluor 104*, Avidin bead fluor 7, RGS8-Gao reg 101, RGS16-Gao 100 and RGS7-Gao 96.
For CCN(CC)CCN1C(=O)c2ccccc2NC1c1ccc(F)cc1 (stereo not drawn) the results were RGS4-Gao reg 99, GSH bead fluor 25, Avidin bead fluor 37, RGS8-Gao reg 101, RGS16-Gao 102 and RGS7-Gao 100.
`Fc1ccc(N2CCN(c3ccc4c(C(F)(F)F)cc(C(F)(F)F)nc4n3)CC2)cc1` gave RGS4-Gao reg 117, GSH bead fluor 15, Avidin bead fluor 92*, RGS8-Gao reg 100, RGS16-Gao 121 and RGS7-Gao 133.
CCN1CCN(S(=O)(=O)c2cc(C(=O)O)ccc2Cl)CC1 was read as RGS4-Gao reg 124, Avidin bead fluor 58*, RGS8-Gao reg 98, RGS16-Gao 101 and RGS7-Gao inconclusive.
`COc1ccc(C2=NN(CN3C(=O)C(=O)c4ccccc43)C(c3cccc([N+](=O)[O-])c3)C2)cc1` (stereo not drawn) gave RGS4-Gao reg 101, Avidin bead fluor 7, RGS8-Gao reg 101, RGS16-Gao 100 and RGS7-Gao inconclusive.
`CCN(CC)S(=O)(=O)c1csc(C(=O)OCC(=O)c2ccccc2)c1` gave RGS4-Gao reg 83, GSH bead fluor 104*, Avidin bead fluor 4, RGS8-Gao reg 95, RGS16-Gao 86 and RGS7-Gao 88.
NCC12CC3CC(CC(O)(C3)C1)C2 was read as RGS4-Gao reg 103, GSH bead fluor 262*, Avidin bead fluor 7, RGS8-Gao reg 103, RGS16-Gao 102 and RGS7-Gao 101.
Screening COCCNC(=O)C1(C)Oc2ccccc2NC1=O (stereo not drawn) returned RGS4-Gao reg 102, GSH bead fluor 260*, Avidin bead fluor 7, RGS8-Gao reg 104, RGS16-Gao 101 and RGS7-Gao 98.
For O=C(COc1ccc2ccccc2c1)NCCNC(=O)COc1ccc2ccccc2c1 the results were RGS4-Gao reg 89, GSH bead fluor 37, Avidin bead fluor 7, RGS8-Gao reg 95, RGS16-Gao 89 and RGS7-Gao 99.
O=C(/C=C/c1ccco1)N(c1ccccn1)c1ccccn1 was read as RGS4-Gao reg 94, GSH bead fluor 11, Avidin bead fluor 21, RGS8-Gao reg 98, RGS16-Gao 93 and RGS7-Gao 93.
For Cc1cc(NC(=O)c2ccccc2)n(C(C)(C)C)n1 the results were RGS4-Gao reg 99, Avidin bead fluor 4, RGS8-Gao reg 101, RGS16-Gao 100 and RGS7-Gao inconclusive.
CC(=O)NCCCc1nc2ccccc2n1Cc1c(F)cccc1Cl was read as RGS4-Gao reg 110, Avidin bead fluor 9, RGS8-Gao reg 102, RGS16-Gao 107 and RGS7-Gao inconclusive.
`Cc1onc(-c2ccccc2)c1C(=O)NCC(O)c1ccccc1` (stereo not drawn) gave RGS4-Gao reg 99, Avidin bead fluor 6, RGS8-Gao reg 98, RGS16-Gao 99 and RGS7-Gao inconclusive.
`CCOc1ccc(-c2nn[nH]n2)cc1` gave RGS4-Gao reg 101, GSH bead fluor 275*, Avidin bead fluor 8, RGS8-Gao reg 103, RGS16-Gao 106 and RGS7-Gao 105.
`O=C(O)C1CC=CCC1C(=O)NCc1ccc2c(c1)OCO2` (stereo not drawn) gave RGS4-Gao reg 98, GSH bead fluor 102*, Avidin bead fluor 4, RGS8-Gao reg 103, RGS16-Gao 104 and RGS7-Gao 100.
O=S(=O)(Nc1ccc(Cl)cc1)c1ccc(N2CCOCC2)c(NC(=S)NCCN2CCOCC2)c1 was read as RGS4-Gao reg 100, GSH bead fluor 12, Avidin bead fluor 20, RGS8-Gao reg 93, RGS16-Gao 80 and RGS7-Gao 121.
COc1ccc(Cl)cc1N1C(=O)CC(N2CCc3ccccc32)C1=O (stereo not drawn) was read as RGS4-Gao reg 92, GSH bead fluor 264*, Avidin bead fluor 7, RGS8-Gao reg 94, RGS16-Gao 98 and RGS7-Gao 88.
O=C1/C(=C/c2cccnc2)SC(=S)N1c1ccc(O)cc1 was read as RGS4-Gao reg 101, Avidin bead fluor 5, RGS8-Gao reg 101, RGS16-Gao 107 and RGS7-Gao inconclusive.
Screening COc1ccc(C)cc1NC(=O)Nc1ccccc1 returned RGS4-Gao reg 104, GSH bead fluor 57, Avidin bead fluor 13, RGS8-Gao reg 101, RGS16-Gao 98 and RGS7-Gao 104.
For CC(=O)NC1CC(C)(C)N(OC(C)=O)C(C)(C)C1 the results were RGS4-Gao reg 111, GSH bead fluor 36, Avidin bead fluor 53*, RGS8-Gao reg 105, RGS16-Gao 114 and RGS7-Gao 133.
O=C(CSc1nnc2scc(-c3ccccc3)n12)Nc1nsc(-c2ccccc2)n1 was read as RGS4-Gao reg 99, GSH bead fluor 17, Avidin bead fluor 47, RGS8-Gao reg 108, RGS16-Gao 116 and RGS7-Gao 108.
`O=C(Nc1ccc2ccccc2c1)c1onc2c1CCCC2` gave RGS4-Gao reg 119, GSH bead fluor 9, Avidin bead fluor 57*, RGS8-Gao reg 100, RGS16-Gao 111 and RGS7-Gao 126.
For CC(C)CCNC1=NCCCCC1 the results were RGS4-Gao reg 104, GSH bead fluor 12, Avidin bead fluor 11, RGS8-Gao reg 100, RGS16-Gao 101 and RGS7-Gao 104.
Screening CCOc1ccc(C(=O)Nc2cc(-c3nc4ccccc4[nH]3)ccc2C)cc1[N+](=O)[O-] returned RGS4-Gao reg 110, GSH bead fluor 26, Avidin bead fluor 65*, RGS8-Gao reg 97, RGS16-Gao 92 and RGS7-Gao 120.
COc1ccc(/C=C(\NC(=O)c2ccccc2)C(=O)NNC(=O)CCN2CCOCC2)cc1 was read as RGS4-Gao reg 99, GSH bead fluor 25, Avidin bead fluor 13, RGS8-Gao reg 101, RGS16-Gao 102 and RGS7-Gao 99.
For Cc1cccnc1NC(=O)C(C)N1C(=O)c2ccccc2C1=O (stereo not drawn) the results were RGS4-Gao reg 101, Avidin bead fluor 8, RGS8-Gao reg 99, RGS16-Gao 100 and RGS7-Gao inconclusive.
